From PubChem BioAssay (Tox21) come the findings set out here.

SMILES strings stand for the structures. Results filed as inconclusive are left out. Where a call stands in place of a potency, no number is given. A number with no mark means an inactive call. Calls of active or inactive are those of the source. The call rests on the fitted dose curve; in most records, active means well fitted cell-killing curve with a large enough effect in the repeat runs; inconclusive means weak or mixed curves, or effect the other way; inactive means flat fitted curve, though single readings scatter.

This assay in a line: cAMP Responsive Elements (CRE) small molecule antagonists, cell-based qHTS assay: qHTS cell viability counter screen (AID 2060913). Further: nearly all actives have a fitted effect of over 40% in size. The note with it: CRE-bla HEK293T viability, CellTiter-Glo luminescence, 5 h; series mostly up to 92.4 µM. The source says: U.S. Tox21 Program National Center for Advancing Translational Sciences [NCATS] Division of Preclinical Innovation [DPI] U.S. Environmental Protection Agency [EPA] National Institutes of Environmental Health Sciences [NIEHS] National Toxicology Program [NTP] U.S. Food and Drug Administration [FDA] Tox21 Assay Overview: CREB (cyclic-AMP Responsive Element Binding Protein) is a cellular transcription factor. It binds to certain DNA sequences called cAMP Responsive Elements (CRE) and regulates the transcription of the genes. […] This cell line can be used to find agonists/antagonists of the cyclic AMP signaling pathway. The activation of the report gene under culture conditions can be detected by fluorescence intensity. This cell line has been used to screen the Tox21 10K compound library to identify agonists that induce oxidative stress. The cytotoxicity of the Tox21 compound library against the CRE-bla cell line was tested in parallel by measuring the cell viability using CellTiter-Glo assay (Promega, Madison, WI) in the same wells.
Tox21 Assay Protocol Summary: CRE-bla Hek 293T cells were suspended in assay medium (DMEM containing 10% dialyzed FBS, 0.1 mM NEAA, 1 mM sodium pyruvate and 25 mM HEPES) and dispensed at 2,000 cells/4 uL /well into 1536-well black wall/clear bottom plates using a Multidrop Combi (ThermoFisher Scientific, Waltham, MA) dispenser. After the assay plates were incubated at 37 C/5% CO2 for 18 hrs, 23 nL of compounds dissolved in DMSO, positive controls or DMSO only was transferred to the assay plate by a pintool workstation (Kalypsys, San Diego, CA), followed by addition of 1 uL of 1.25uM NKH477 (0.25 uM as final concentration) in assay medium using a Flying Reagent Dispenser (Aurora Discovery, San Diego, CA). The plates were incubated at 37 C and 5% CO2 for 3 hrs. Then 1 uL of LiveBLAzer B/G FRET substrate (Invitrogen, Carlsbad, CA) was added to each well using Bioraptr Flying Reagent Dispenser (FRD, Aurora Discovery, San Diego, CA). The plates were incubated at room temperature for 2 h, then fluorescence intensities were measured using an Envision plate reader (PerkinElmer, Shelton, CT) at Excitation 405nm, Emission 460nm and 530nm. The % activity was determined from the ratio of 460nm/530nm. For cell viability readout that measures cytotoxicity, 4 uL /well of CellTiter-Glo reagent was added into the assay plates using Bioraptr FRD. After 30 min incubation at room temperature, the luminescence intensity in the assay plates was measured using a ViewLux (PerkinElmer, Shelton, CT) plate reader.
(In general: In qHTS, concentration-response curves come from the screen itself.)
With `NS(=O)(=O)c1cc2c(cc1Cl)NC(CC1CCCC1)NS2(=O)=O` (stereo not given), the Potency result was “inactive”.

On to `NS(=O)(=O)c1cc2c(cc1Cl)NC(CSCc1ccccc1)=NS2(=O)=O`, for which the Potency result was “inactive”.

Turning to `CCCCOCCOCCOC(=O)CCCCC(=O)OCCOCCOCCCC`, the Potency result is “inactive”.

For the compound `CC(N)C12CC3CC(CC(C3)C1)C2` (stereo not given), the Potency result was “inactive”.

`CCCCOCCOCCOCc1cc2c(cc1CCC)OCO2`: the Potency result is “inactive”.

For `CCCCCCC(C)(C)C(=O)O`, the Potency entry was “inactive”.

Regarding `CCCC(CCC)C(=O)O`, the Potency result is “inactive”.

On to `FB(F)F`, for which the Potency entry is “inactive”.

For the compound `c1ccc2c(c1)ccc1ncccc12`, the Potency entry is “inactive”.

As to `CC(O)CN(CCCN(C)C)CCCN(C)C` (stereo not given), the Potency result was “inactive”.

Regarding `Cn1c(=O)[nH]c2ncn(C)c2c1=O`, the Potency result is “inactive”.

As for `CS(=O)(=O)c1ccc([C@@H](O)[C@@H](CF)NC(=O)C(Cl)Cl)cc1`, the Potency entry is “inactive”.

Regarding `Nc1ccncc1N`, the Potency result was “inactive”.

For the compound `CCC(C)c1ccccc1O` (stereo not given), the Potency result is “inactive”.

On to `OCC(O)CN1CCN(c2ccccc2)CC1` (stereo not given), for which the Potency entry is “inactive”.

For `O=C(c1ccccc1)C1CCCCC1`, the Potency entry is “inactive”.

`CCc1cccc2c3c([nH]c12)C(CC)(CC(=O)O)OCC3` (stereo not given): the Potency result is “inactive”.

In the case of `FC(F)(F)/C(=N\OCC1OCCO1)c1ccc(Cl)cc1`, the Potency entry was “inactive”.

Turning to `C[C@@H]1CC(=O)NN=C1c1ccc(NN=C(C#N)C#N)cc1`, the Potency entry was “inactive”.

Turning to `CC(C)(C#N)c1cc(Cn2cncn2)cc(C(C)(C)C#N)c1`, the Potency result was “inactive”.

Take `OC(Cn1cncn1)(Cn1cncn1)c1ccc(F)cc1F`: the Potency entry was “inactive”.

Turning to `O=Cc1ccc(O)c(O)c1O`, the Potency entry is “inactive”.

Turning to `O=C(CCN1CCN2CCCC2C1)N1c2ccccc2Sc2ccc(Cl)cc21` (stereo not given), the viability change, negative = cytotoxic is 0.501% [at 18.9 µM].

Regarding `O=C(O)CC(=O)O`, the Potency entry is “inactive”.

As to `Cc1[nH]c(C)c(Cl)c(=O)c1Cl`, the viability change, negative = cytotoxic was 2.74% [at 18.9 µM].

`CCC(O)OC(O)CC` (stereo not given): the Potency result was “inactive”.

For `c1ccc(OCc2ccc(CCCN3CCOCC3)cc2)cc1`, the Potency entry is “inactive”.

Take `O=C(O)c1cccnc1C(=O)O`: the Potency entry was “inactive”.

In the case of `CCCCCCCCC(=O)OCC`, the Potency entry is “inactive”.

Turning to `O=CCCc1ccccc1`, the Potency result was “inactive”.

Turning to `CC(C)NCC(O)c1ccc(O)c(O)c1` (stereo not given), the Potency entry was “inactive”.

In the case of `CC12CCC(CC1=O)C2(C)C` (stereo not given), the Potency result is “inactive”.

`CC(CCc1ccc(O)cc1)NCCc1ccc(O)c(O)c1` (stereo not given): the Potency entry was “inactive”.

Take `C=C(C)C(=O)O`: the Potency entry was “inactive”.

As to `Cc1cc(C)c(C(=O)O)c(C)c1`, the Potency result was “inactive”.

`CCN(CC)c1ccc(C=O)c(O)c1`: the Potency entry is “inactive”.

On to `CN/C(=C\[N+](=O)[O-])NCCSCc1csc(CN(C)C)n1`, for which the Potency result was “inactive”.

`CCCCCOc1ccc(C2SC(=O)NC2=O)cc1OCC` (stereo not given): the Potency result is “inactive”.

Turning to `CC(=O)O[C@@H]1C[C@@H]2CC[C@@]1(C)C2(C)C`, the Potency entry is “inactive”.

Take `CCCCc1ccc2c(n1)[C@@H](c1ccc(OC)cc1C[C@H](C)C(=O)O)[C@H](C(=O)O)[C@H]2c1ccc2c(c1)OCO2`: the Potency entry was “inactive”.
